According to PubChem BioAssay:
Unmarked numbers belong to inactive results. The source made the active and inactive calls.

Test: fission yeast growth modulation, primary screen, strain 972, OD600, 24 h, no modulator (AID 1090);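 further: basal condition with compound alone and no growth modifier present; test concentration not given here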
Conditions: S. pombe 972 growth, higher = more signal, called active from +8 up or from −8 down

Compound	z-score
COc1ccc(C#Cc2ccc3c(c2)[C@]2(C(=O)N3)[C@H](C(=O)O)[C@H]3C(=O)O[C@H](c4ccccc4)[C@H](c4ccccc4)N3[C@@H]2c2ccc(O)cc2)cc1	-0.813
CCC#CCN(Cc1ccccc1Br)[C@H](/C=C/C1CC1)[C@@H](O)Cc1ccccc1	-1.55
COC(=O)[C@@]1(Cc2ccccc2)[C@H]2c3cc(C(=O)N(C)C)n(Cc4ccc(C)o4)c3C[C@H]2CN1C(=O)c1ccccc1	0.65
CC(C)NC(=O)[C@@]1(C)c2ccccc2C(=O)N(Cc2ccc(OC(F)(F)F)cc2)[C@H]1c1ccc(CO)cc1	-0.784
COc1ccc([Si](C)(C)[C@@H]2[C@@H](CC(=O)N3CCC[C@H]3CO)O[C@]3(C(=O)N(Cc4cccc(N5C(=O)COc6ccccc65)c4)c4ccccc43)[C@H]2C)cc1	-0.185
CCCC[C@@H](O)C1=C(COC)C[C@H]2C(=O)N(C)C(=O)[C@H]2[C@H]1CO	-1.77
COc1ccc([Si](C)(C)[C@@H]2[C@@H](CC(=O)N(CCO)Cc3ccccc3)O[C@]3(C(=O)N(Cc4cccc(N5CCCCC5=O)c4)c4ccccc43)[C@H]2C)cc1	-0.0344
COc1ccc(CCNC(=O)[C@@]2(Sc3ccc(C)cc3)CC(=O)N(Cc3ccccc3C(F)(F)F)[C@@H]2c2ccc(CO)cc2I)cc1	-4.64
[N-]=[N+]=Nc1ccccc1[C@@H]1OC(c2ccc(OCCCO)cc2)=N[C@]1(Cc1ccccc1)C(=O)N1CCCCC1	-0.487
Cc1ccc(S[C@]2(C(=O)NCc3ccccc3)CC(=O)N(C3CCCCC3)[C@@H]2c2ccc(CO)cc2I)cc1	-0.462
COc1ccc([Si](C)(C)[C@H]2[C@H](CC(=O)N(CCO)Cc3ccccc3)O[C@@]3(C(=O)N(C)c4c(Br)cc(C)cc43)[C@@H]2C)cc1	-1.59
[N-]=[N+]=Nc1ccccc1[C@@H]1OC(c2ccc(OCCCO)cc2)=N[C@]1(Cc1ccccc1)C(=O)O	0.594
CCCC1(C(=O)OC)C=C2C(=C(C)C(=O)C2C)CN1 (stereo not given)	0.883
COCC(=C=CC[C@H](O)c1ccccc1OCCO)C[C@H](O)c1ccccn1	-0.422
Oc1ccc2cc[n+](Cc3cc4c(cc3Br)OCO4)cc2c1	-1.41
CC(C)[Si]1(C(C)C)OCc2cc(C3CC3)nc(-c3ccc(Oc4ccccc4)cc3)c21	1.12
[N-]=[N+]=Nc1ccccc1C[C@]1(C(=O)N2CCOCC2)COC(c2ccc(OCCCO)cc2)=N1	-5.79
[N-]=[N+]=Nc1ccccc1C[C@@]1(C(=O)NCCN2CCOCC2)N=C(c2ccc(OCCCO)cc2)O[C@@H]1c1ccccc1N=[N+]=[N-]	-14.1 (active)
CCCCC(CC)C(O)C1C=CC2C(=O)N(C)C(=O)C2N1Nc1ccccc1 (stereo not given)	-0.592
O=C1N(CCS(=O)(=O)c2ccccc2)c2ccccc2[C@H]2OC(c3ccc(OCCCO)cc3)=N[C@@]12Cc1ccccc1	-0.0472
COc1ccc(C#Cc2ccc3c(c2)[C@]2(C(=O)N3)[C@H](c3ccc(O)cc3)N3[C@H](c4ccccc4)[C@H](c4ccccc4)OC(=O)[C@H]3[C@@H]2C(=O)Nc2nc3ccccc3s2)cc1	-0.924
CCOc1cc(C(O)C2C=CC3C(=O)NC(=O)C3N2Nc2ccc(Cl)cc2Cl)ccc1O (stereo not given)	-1.29
Cc1ccc(S[C@]2(C(=O)NCC(F)(F)F)CC(=O)N(Cc3cc(C(F)(F)F)cc(C(F)(F)F)c3)[C@@H]2c2ccc(CO)cc2I)cc1	-2.58
C=CCC(OC(C)=O)[C@@H]1[C@@H](N(Cc2cc3ccccc3o2)C(=O)Cc2ccc(F)cc2)c2cc(OCCCO)ccc2N1C(=O)Cc1ccc2ccccc2c1 (stereo not given in full)	-0.761
CO[C@H]1O[C@H](CO)[C@@H](OC(=O)Nc2ccccc2)[C@H](OC(=O)c2cc3ccccc3[nH]2)[C@H]1OC(=O)c1cc2ccccc2[nH]1	-0.562
